Sm TGR inh: qHTS Assay for the Inhibitors of Schistosoma Mansoni Peroxiredoxins; Schistosoma mansoni thioredoxin glutathione reductase (TGR), Q962Y6; purified TGR, DTNB reduction, TNB absorbance 405 nm; Potency, µM (doses to about 114 µM), usual class: inhibitors; 360,000 tested, 3% active; also: nearly all actives have a fitted effect of over 60% in size
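TGR 20 nM + NADPH 100 uM (dispensed conc.), cpd preinc 15 min RT; start with NADPH (500 uM addition) then DTNB (15 mM addition). Kinetic TNB absorbance, 405 nm filter. Four-parameter Hill fit across titration.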
CHX counter: Cycloheximide Counterscreen for Small Molecule Inhibitors of Shiga Toxin | cell reporter, cycloheximide protein synthesis inhibition counterscreen | max response, % | 300,000 tested, 12% active; in the data active = max response mostly above about 13%, no sharp cut-off; inactive = mostly below about 14%; also: read at 38.3 µM for the half of the compounds with a filed dose
NS1 function inh: qHTS Assay for Inhibitors of Influenza NS1 Protein Function. Potency, µM (top dose mostly 46.1 µM). 270,000 tested, 0.4% active. AID 2326, 2010; calls by dose curve; also: actives are rising curves; nearly all actives have a fitted effect of over 50% in size
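Compounds were scored for reversing the slow growth caused by influenza A NS1 in S. cerevisiae, measured by optical density at 600 nm. Assay medium contained 2% galactose at pH 6.0; NS1-free yeast of the same strain were the positive control.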
Pf growth 96h: Primary qHTS for delayed death inhibitors of the malarial parasite plastid, 96 hour incubation | P. falciparum luciferase reporter growth, 96 h | Potency, µM (doses to about 28.7 µM), usual class: inhibitors | 320,000 tested, 6.9% active | AID 504834, 2011
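96 h incubation, 37 C, 5% CO2, of luciferase-reporter P. falciparum-infected RBCs (2% hematocrit, 0.05% parasitemia final) with test compounds; endpoint luminescence.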
Pf growth 48h: Primary qHTS for delayed death inhibitors of the malarial parasite plastid, 48 hour incubation; P. falciparum luciferase growth in erythrocytes, 48 h; Potency, µM (titrated, usually from 28.7 µM), hits mostly inhibitors; 310,000 tested, 5.9% active
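Erythrocytes infected with P. falciparum carrying an integrated firefly luciferase reporter (2% hematocrit, 0.1% parasitemia final) were exposed to compounds in RPMI 1640 with 0.5% Albumax at 37 C, 5% CO2. Growth inhibition was scored as reduced luminescence.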
Shiga inhibitor: A qHTS for Small Molecule Inhibitors of Shiga Toxin; Vero cells, Shiga toxin protein synthesis inhibition reporter; inhibition, % at 38.7 µM; 290,000 tested, 9.2% active; AID 2315, 2010; in the data active = inhibition mostly above about 28%, no sharp cut-off; inactive = mostly below about 43%
Large screens that a line does not name were inactive; ! = not active in a repeat. Shown are actives, neighbours in structure and some others; about 21% of the full set was active somewhere. Unless noted, calls follow the shape of the dose curve; as a rule, active = well fitted curve in the direction sought with a large enough effect; inconclusive = small, poorly fitted or top-dose-only effect, or another doubt; inactive = no such curve, though single readings can be large; an effect the other way counts as inactive or inconclusive.

O=c1cc(N2CCNCC2)oc2c(-c3ccccc3)cccc12	none (no result: Sm TGR inh, NS1 function inh, Pf growth 96h, Pf growth 48h)
Cc1ccc(N(CC(=O)NC2CCCC2)C(=O)CCC(=O)Nc2nc(C)cs2)cc1	Pf growth 48h inconclusive
Cc1cccc(N2CCN(C(=O)c3ccc4nc(N5CCC(C)CC5)sc4c3)CC2)c1C	none (no result: CHX counter, NS1 function inh, Pf growth 96h, Pf growth 48h, Shiga inhibitor)
CCc1cccc(-n2nnc(-c3nsc(NC(=O)c4cccs4)n3)c2C)c1	none (no result: CHX counter, NS1 function inh, Pf growth 96h, Pf growth 48h, Shiga inhibitor)
O=C(C1CCCCN1S(=O)(=O)c1ccccc1)N1CCCCC1 (stereo not drawn)	Pf growth 96h inconclusive, Pf growth 48h inconclusive
COc1ccc(/C=C2\C(=O)ON=C2c2cccc([N+](=O)[O-])c2)cc1	Sm TGR inh 11.2µM (no result: NS1 function inh)
CC(=O)NC(=O)c1ccc(-c2ccc(Cl)cc2)o1	CHX counter 25.0, Pf growth 48h inconclusive, Shiga inhibitor 16.9
CCCN(CCC)CCNC(=O)Cn1ncc2c([nH]c3ccc(C)cc32)c1=O	none (no result: CHX counter, NS1 function inh, Pf growth 96h, Pf growth 48h, Shiga inhibitor)
CN(C(=O)CCl)C1CCCc2ccccc21 (stereo not drawn)	Sm TGR inh 11.2µM, Pf growth 96h inconclusive, Pf growth 48h inconclusive
O=C(COc1ccccc1F)Nc1ccc2nc(SCC(=O)N3CCc4ccccc43)sc2c1	none (no result: CHX counter, NS1 function inh, Pf growth 96h, Pf growth 48h, Shiga inhibitor)
N/C(=N\OC(=O)c1ccc(Br)o1)c1cccnc1	CHX counter 35, Shiga inhibitor 103 (no result: NS1 function inh)
CCCOc1ccccc1N/C(N)=N/c1nc(C)cc(C)n1	NS1 function inh inconclusive, Pf growth 48h 15µM (no result: Sm TGR inh)
Cc1ccccc1-c1noc(-c2cc3ccccc3oc2=O)n1	none (no result: CHX counter, NS1 function inh, Pf growth 96h, Pf growth 48h, Shiga inhibitor)
Cc1cccn2c(Nc3ccccc3)c(-c3cccs3)nc12	none (no result: CHX counter, NS1 function inh, Pf growth 96h, Pf growth 48h, Shiga inhibitor)
CCOc1ccc2nc(NC3=NCN(CC4CCCO4)CN3)nc(C)c2c1 (stereo not drawn)	none (no result: Sm TGR inh, CHX counter, Pf growth 96h, Pf growth 48h, Shiga inhibitor)
O=C(CSCc1ccco1)N1CCc2ccccc21	Sm TGR inh inconclusive, CHX counter 40, Pf growth 96h inconclusive, Shiga inhibitor 105
Cc1nc(C)c(C(=O)Nc2cccc(F)c2)s1	CHX counter 19, Shiga inhibitor 35
COc1ccccc1N(Cc1ccccc1)S(=O)(=O)c1cccc(C(=O)NC2CC(C)(C)NC(C)(C)C2)c1	Pf growth 96h 4.7µM, Pf growth 48h 5.9µM (no result: CHX counter, NS1 function inh, Shiga inhibitor)
Cc1cc(N2CCN(c3ccc(F)cc3)CC2)n2nc(-c3ccc(Cl)cc3)nc2n1	none (no result: CHX counter, NS1 function inh, Pf growth 96h, Pf growth 48h, Shiga inhibitor)
Cc1nc2ccccn2c1-c1csc(Nc2ccc(C(=O)O)cc2)n1	Pf growth 96h inconclusive, Pf growth 48h inconclusive
O=C(Nc1ccc(F)cc1)Nc1cc(S(=O)(=O)N2CCOCC2)ccc1N1CCCC1	none (no result: NS1 function inh)
Nc1cc([N+](=O)[O-])ccc1Nc1ccccc1	Pf growth 48h inconclusive
O=c1c2sc3ccccc3c2n(Cc2ccc(F)cc2Cl)c(=O)n1Cc1ccccc1	none (no result: CHX counter, NS1 function inh, Pf growth 96h, Pf growth 48h, Shiga inhibitor)
COc1ccc(CC(=O)Nc2ccc(/C(C)=N/NC(=O)c3ccc(OC)cc3OC)cc2)cc1	CHX counter 28, Shiga inhibitor 50
CN(C)CCN(C(=O)c1ccc2c(c1)CCCC2)c1nc2c(F)cccc2s1	Sm TGR inh inconclusive, CHX counter 56
CS(=O)(=O)N(CC(=O)N1CCN(C(c2ccccc2)c2ccccc2)CC1)C1CCCCC1	Pf growth 96h 2.6µM (no result: Pf growth 48h)
CCC(C)c1ccccc1NC(=O)c1cc2cccc([N+](=O)[O-])c2[nH]1 (stereo not drawn)	CHX counter 39, Pf growth 96h 2.9µM, Pf growth 48h inconclusive
Cc1ccccc1NC(=O)c1nn(C)c2c1CS(=O)(=O)c1ccccc1-2	Pf growth 96h 13µM
CCc1nnc(NS(=O)(=O)c2ccc(NC(=S)NC(=O)/C=C/c3ccc(F)cc3)cc2)s1	Sm TGR inh inconclusive, Pf growth 96h 10.4µM
COc1ccc(/C=N\NC(=O)COc2ccccc2)c(C(=O)O)c1OC	none
CCC(C)C(NC(=O)C1CCC(C)CC1)C(=O)Nc1cc(OC)ccc1OC (stereo not drawn)	none (no result: Pf growth 48h)
C=CCOC(=O)C1=C(C)OC(N)=C(C#N)C1c1ccoc1 (stereo not drawn)	Sm TGR inh 20µM
Cc1nc2ccccc2c(=O)n1NC(=O)c1ccc(F)cc1Cl	Pf growth 96h 9.28µM
CCOC(=O)N1CCN(C(=O)CN(c2ccc(C)cc2)S(=O)(=O)c2c(C)noc2C)CC1	Pf growth 96h inconclusive
COc1cccc(CNC2CCCc3ccccc32)c1OC (stereo not drawn)	Pf growth 96h 2.94µM (no result: NS1 function inh)
NC(=O)CC(NC(=O)c1ccc(Br)cc1)c1ccc(NC2CCCCCC2)c([N+](=O)[O-])c1 (stereo not drawn)	CHX counter 12
O=C1c2ccccc2CC1Sc1nnc(-c2ccncc2)o1 (stereo not drawn)	Sm TGR inh 16µM
